# Experiments:
# Assay in all cases: DAPPL (digital affinity profiling via proximity ligation, sequencing); 10 mM Tris-HCl pH 7.5, 50 mM NaCl, 1 mM DTT, 4% glycerol, room temperature, 30 min; GST-TFs on glutathione beads, 16-mer random dsDNA library, 0.1% formaldehyde crosslink after washing; high values mean tight binding
# Conditions in all cases: protein: recombinant; tags: N-terminal GST; dsDNA, one strand shown
# FLI1 = target: T1, FLI1 (Homo sapiens, UniProt Q01543 1-452)
# T1 sequence: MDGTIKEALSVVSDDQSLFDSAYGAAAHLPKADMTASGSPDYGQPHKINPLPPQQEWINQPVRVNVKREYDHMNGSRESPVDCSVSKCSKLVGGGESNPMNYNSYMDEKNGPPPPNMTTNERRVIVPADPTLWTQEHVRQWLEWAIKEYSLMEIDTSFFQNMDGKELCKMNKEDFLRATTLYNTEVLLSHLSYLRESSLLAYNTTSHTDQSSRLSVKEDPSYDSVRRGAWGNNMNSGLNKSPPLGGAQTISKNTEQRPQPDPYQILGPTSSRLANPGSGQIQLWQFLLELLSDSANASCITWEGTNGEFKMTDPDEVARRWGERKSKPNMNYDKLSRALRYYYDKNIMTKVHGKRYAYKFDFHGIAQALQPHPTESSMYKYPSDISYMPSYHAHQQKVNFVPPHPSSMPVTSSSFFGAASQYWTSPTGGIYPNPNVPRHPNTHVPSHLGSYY
# Summary of the method: (§1)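 Pools were built from human transcription factors expressed in yeast as GST fusions, captured on glutathione beads and DNA-barcoded, along with a tag-only sample. Incubation with 200 nmole of a 16-mer random double-stranded DNA library lasted 30 min at room temperature in Tris/NaCl/DTT/glycerol buffer, and was followed by washing, 0.1% formaldehyde crosslinking, proximity ligation, PCR amplification and Illumina NextSeq500 sequencing. Binding signal is the quotient of each hexamer's read frequency for a factor and its frequency for the tag-only sample.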
# ELK1 = target: T2, ELK1 (Homo sapiens, UniProt P19419 1-428)
# T2 sequence: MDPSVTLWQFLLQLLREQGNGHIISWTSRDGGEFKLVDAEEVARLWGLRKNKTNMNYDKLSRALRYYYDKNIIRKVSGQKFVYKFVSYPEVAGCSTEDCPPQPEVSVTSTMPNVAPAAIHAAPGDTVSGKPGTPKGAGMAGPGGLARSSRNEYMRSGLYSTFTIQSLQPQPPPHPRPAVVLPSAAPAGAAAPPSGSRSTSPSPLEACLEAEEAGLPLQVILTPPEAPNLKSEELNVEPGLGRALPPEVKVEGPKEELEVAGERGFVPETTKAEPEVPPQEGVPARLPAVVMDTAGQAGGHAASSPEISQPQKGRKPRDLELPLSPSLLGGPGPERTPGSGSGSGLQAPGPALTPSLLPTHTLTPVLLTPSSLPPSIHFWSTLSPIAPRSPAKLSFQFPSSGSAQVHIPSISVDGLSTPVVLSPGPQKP
# Summary of the method: as §1
# GABPA = target: T3, GABPA (Homo sapiens, UniProt Q06546 1-454)
# T3 sequence: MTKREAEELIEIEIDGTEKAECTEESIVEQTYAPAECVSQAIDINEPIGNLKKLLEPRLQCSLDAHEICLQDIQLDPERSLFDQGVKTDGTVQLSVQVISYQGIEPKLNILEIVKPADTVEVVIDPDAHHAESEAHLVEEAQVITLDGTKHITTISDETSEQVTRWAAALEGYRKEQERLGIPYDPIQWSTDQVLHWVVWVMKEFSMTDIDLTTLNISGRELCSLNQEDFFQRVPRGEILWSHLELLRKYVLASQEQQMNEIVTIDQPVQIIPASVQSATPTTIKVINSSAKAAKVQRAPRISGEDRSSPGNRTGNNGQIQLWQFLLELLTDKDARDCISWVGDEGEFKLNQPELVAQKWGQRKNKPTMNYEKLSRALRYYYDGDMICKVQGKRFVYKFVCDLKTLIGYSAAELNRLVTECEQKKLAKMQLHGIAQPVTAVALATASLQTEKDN
# Summary of the method: as §1
# ERG = target: T4, ERG (Homo sapiens, UniProt P11308 1-479)
# T4 sequence: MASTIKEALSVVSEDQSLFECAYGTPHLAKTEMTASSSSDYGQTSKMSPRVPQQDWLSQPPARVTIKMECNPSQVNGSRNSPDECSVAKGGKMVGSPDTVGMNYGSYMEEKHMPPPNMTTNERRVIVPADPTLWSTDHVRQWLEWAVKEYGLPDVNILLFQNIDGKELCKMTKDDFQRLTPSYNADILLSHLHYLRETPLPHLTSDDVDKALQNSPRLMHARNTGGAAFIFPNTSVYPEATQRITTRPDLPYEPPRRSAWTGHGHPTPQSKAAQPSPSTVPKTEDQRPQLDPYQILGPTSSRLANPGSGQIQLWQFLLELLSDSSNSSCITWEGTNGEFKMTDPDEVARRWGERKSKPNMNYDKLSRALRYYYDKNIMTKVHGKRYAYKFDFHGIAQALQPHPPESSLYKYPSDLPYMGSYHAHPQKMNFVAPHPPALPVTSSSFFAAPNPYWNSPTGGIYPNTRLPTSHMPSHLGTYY
# Summary of the method: as §1
# ELF1 = ELF1 (Homo sapiens, UniProt P32519 1-619)
# ELF1, sequence (P32519 whole entry): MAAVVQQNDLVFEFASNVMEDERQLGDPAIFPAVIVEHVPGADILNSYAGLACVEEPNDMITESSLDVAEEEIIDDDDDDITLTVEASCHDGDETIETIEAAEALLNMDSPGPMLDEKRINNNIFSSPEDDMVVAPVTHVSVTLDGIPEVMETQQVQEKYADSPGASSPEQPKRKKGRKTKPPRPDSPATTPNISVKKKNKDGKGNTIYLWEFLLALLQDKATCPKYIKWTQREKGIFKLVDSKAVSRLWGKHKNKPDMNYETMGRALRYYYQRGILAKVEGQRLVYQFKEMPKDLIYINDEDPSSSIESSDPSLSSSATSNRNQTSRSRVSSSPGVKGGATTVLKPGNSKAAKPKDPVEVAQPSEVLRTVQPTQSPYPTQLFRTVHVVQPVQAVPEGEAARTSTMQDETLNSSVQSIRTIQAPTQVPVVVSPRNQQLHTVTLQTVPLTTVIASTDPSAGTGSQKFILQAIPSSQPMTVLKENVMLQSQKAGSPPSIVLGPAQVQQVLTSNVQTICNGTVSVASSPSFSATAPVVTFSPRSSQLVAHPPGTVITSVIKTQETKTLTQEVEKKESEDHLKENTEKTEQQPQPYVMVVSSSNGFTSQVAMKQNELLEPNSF
# Summary of the method: as §1
# EHF = target: T5, EHF (Homo sapiens, UniProt Q9NZC4 1-300)
# T5 sequence: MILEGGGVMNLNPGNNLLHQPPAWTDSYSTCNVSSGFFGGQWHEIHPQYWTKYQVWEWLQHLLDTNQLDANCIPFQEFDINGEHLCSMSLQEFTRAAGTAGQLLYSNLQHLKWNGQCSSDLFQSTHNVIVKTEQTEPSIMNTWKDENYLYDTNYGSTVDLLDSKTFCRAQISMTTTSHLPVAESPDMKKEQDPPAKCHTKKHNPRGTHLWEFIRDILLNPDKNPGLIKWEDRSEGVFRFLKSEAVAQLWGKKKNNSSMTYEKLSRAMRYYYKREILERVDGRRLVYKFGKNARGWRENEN
# Summary of the method: as §1
# SPI1 = SPI1 (Homo sapiens, UniProt P17947 1-270)
# Summary of the method: as §1
# SPIB = SPIB (Homo sapiens, UniProt Q01892 1-262)
# SPIB, sequence (Q01892 whole entry): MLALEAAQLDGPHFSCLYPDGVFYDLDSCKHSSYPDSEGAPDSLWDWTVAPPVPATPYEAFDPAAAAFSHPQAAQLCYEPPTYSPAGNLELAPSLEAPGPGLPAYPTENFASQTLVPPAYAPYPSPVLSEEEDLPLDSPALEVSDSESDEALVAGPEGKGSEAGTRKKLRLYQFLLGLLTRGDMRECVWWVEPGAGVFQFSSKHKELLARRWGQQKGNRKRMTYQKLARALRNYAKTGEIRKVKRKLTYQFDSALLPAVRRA
# Summary of the method: as §1
# ELK3 = target: T6, ELK3 (Homo sapiens, UniProt P41970 1-407)
# T6 sequence: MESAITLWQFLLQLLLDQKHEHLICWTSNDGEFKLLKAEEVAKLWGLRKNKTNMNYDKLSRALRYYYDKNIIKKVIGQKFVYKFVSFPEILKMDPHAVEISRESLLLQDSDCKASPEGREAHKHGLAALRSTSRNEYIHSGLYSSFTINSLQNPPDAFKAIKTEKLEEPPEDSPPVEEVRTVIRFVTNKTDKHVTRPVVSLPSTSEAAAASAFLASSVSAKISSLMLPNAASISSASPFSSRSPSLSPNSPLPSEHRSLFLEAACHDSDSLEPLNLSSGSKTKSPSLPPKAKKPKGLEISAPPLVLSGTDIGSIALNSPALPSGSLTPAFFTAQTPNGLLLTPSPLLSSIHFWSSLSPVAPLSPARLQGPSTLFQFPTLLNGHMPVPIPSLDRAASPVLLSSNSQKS
# Summary of the method: as §1
# FEV = target: T7, FEV (Homo sapiens, UniProt Q99581 1-238)
# T7 sequence: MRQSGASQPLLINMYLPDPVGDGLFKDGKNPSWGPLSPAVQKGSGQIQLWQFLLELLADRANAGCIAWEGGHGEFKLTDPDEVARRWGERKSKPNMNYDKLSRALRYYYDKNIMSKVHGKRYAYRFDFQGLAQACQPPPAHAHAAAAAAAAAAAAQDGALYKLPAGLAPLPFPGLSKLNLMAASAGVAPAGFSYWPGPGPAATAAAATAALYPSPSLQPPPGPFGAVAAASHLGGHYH
# Summary of the method: as §1
# ETV5 = ETV5 (Homo sapiens, UniProt P41161 1-510)
# ETV5, sequence (P41161 whole entry): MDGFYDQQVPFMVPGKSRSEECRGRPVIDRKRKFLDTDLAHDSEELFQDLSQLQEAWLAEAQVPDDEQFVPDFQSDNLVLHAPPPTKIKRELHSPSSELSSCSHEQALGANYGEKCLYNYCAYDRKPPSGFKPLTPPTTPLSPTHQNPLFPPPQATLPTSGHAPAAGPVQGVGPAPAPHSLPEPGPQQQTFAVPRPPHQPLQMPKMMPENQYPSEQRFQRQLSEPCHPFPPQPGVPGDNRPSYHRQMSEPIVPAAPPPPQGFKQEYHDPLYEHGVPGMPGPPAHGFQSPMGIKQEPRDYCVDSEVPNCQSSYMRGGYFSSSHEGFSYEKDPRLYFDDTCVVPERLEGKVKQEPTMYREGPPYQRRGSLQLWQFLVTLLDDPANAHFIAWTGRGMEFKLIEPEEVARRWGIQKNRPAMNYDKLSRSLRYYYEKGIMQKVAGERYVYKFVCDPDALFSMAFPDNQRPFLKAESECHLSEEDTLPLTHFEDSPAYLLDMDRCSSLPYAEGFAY
# Summary of the method: as §1
# SPIC = target: T8, SPIC (Homo sapiens, UniProt Q8N5J4 1-248)
# T8 sequence: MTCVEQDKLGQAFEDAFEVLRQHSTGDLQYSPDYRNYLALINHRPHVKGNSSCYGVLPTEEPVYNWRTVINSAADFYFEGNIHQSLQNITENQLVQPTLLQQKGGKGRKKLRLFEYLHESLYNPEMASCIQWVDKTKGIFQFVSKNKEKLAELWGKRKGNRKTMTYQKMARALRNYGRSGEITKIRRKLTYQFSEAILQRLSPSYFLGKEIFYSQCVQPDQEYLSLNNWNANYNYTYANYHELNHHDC
# Summary of the method: as §1
# ELF4 = ELF4 (Homo sapiens, UniProt Q99607 1-663)
# ELF4, sequence (Q99607 whole entry): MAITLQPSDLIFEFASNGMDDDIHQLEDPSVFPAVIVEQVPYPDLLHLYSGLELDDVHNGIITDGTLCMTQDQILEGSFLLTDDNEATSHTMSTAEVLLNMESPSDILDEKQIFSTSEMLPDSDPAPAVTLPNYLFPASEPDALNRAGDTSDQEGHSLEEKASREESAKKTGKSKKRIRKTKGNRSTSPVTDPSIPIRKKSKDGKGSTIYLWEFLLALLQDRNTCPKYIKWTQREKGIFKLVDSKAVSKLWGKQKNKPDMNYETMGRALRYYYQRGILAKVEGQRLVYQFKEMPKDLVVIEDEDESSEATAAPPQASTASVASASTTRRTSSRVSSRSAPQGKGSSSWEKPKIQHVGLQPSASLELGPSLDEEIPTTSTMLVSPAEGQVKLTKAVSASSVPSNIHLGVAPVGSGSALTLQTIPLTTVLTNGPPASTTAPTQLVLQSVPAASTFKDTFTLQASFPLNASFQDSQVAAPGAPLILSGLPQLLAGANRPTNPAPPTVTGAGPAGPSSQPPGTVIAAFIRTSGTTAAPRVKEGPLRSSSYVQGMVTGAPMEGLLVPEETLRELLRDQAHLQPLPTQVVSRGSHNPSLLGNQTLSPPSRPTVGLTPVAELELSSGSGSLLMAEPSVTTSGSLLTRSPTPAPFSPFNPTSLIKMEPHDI
# Summary of the method: as §1
# ELK4 = target: T9, ELK4 (Homo sapiens, UniProt P28324-2 1-405)
# T9 sequence: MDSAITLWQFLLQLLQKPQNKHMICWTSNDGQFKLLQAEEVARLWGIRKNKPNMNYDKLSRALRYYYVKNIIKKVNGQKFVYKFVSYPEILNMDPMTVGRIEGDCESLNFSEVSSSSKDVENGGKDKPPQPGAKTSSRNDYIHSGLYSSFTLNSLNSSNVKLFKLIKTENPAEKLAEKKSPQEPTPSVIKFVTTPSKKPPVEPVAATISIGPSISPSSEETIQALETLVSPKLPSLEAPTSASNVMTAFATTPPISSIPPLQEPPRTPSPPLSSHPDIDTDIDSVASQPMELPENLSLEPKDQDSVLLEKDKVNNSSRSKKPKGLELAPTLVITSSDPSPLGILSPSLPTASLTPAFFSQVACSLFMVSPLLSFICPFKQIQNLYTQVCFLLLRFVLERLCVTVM
# Summary of the method: as §1
# ETV2 = target: T10, ETV2 (Homo sapiens, UniProt O00321 1-342)
# T10 sequence: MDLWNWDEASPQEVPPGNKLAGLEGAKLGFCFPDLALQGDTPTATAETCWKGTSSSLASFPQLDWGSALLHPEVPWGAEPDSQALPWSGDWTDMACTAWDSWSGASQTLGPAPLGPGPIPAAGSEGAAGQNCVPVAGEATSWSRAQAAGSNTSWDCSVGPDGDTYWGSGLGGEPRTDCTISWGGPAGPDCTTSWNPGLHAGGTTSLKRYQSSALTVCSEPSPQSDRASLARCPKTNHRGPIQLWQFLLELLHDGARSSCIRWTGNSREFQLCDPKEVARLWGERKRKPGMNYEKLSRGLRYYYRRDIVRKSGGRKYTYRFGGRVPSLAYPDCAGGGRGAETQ
# Summary of the method: as §1
# ELF3 = target: T11, ELF3 (Homo sapiens, UniProt P78545 1-371)
# T11 sequence: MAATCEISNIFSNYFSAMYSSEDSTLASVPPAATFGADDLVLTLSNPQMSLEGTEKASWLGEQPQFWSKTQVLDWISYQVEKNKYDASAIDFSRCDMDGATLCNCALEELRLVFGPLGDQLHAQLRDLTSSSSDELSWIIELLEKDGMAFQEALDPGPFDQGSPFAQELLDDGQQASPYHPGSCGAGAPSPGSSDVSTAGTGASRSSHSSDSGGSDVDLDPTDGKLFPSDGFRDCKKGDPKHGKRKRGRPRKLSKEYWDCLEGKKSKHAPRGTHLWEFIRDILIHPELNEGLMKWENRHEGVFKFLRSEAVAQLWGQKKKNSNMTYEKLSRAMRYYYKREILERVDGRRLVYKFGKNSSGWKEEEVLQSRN
# Summary of the method: as §1
# ETV1 = ETV1 (Homo sapiens, UniProt P50549 1-477)
# ETV1, sequence (P50549 whole entry): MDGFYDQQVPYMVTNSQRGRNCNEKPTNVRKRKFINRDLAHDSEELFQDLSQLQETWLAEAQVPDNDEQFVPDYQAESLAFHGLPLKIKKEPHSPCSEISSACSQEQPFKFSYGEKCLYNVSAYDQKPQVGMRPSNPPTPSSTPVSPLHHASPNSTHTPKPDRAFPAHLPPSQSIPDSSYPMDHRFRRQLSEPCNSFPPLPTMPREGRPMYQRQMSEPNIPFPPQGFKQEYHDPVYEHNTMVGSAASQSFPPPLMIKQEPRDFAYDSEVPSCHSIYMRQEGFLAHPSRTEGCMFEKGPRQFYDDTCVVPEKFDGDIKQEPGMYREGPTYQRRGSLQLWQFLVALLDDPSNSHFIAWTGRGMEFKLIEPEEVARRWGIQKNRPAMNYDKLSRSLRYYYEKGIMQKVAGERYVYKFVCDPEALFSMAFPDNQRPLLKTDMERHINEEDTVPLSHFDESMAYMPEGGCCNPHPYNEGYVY
# Summary of the method: as §1
sequence,measurement,setting,value
ACACAT,binding signal,FLI1,"1.34 fold enrichment (6-mer frequency, TF over GST control)"
same,binding signal,ELK1,"1.25 fold enrichment (6-mer frequency, TF over GST control)"
same,binding signal,GABPA,"1.17 fold enrichment (6-mer frequency, TF over GST control)"
same,binding signal,ERG,"1.31 fold enrichment (6-mer frequency, TF over GST control)"
same,binding signal,ELF1,"1.25 fold enrichment (6-mer frequency, TF over GST control)"
same,binding signal,EHF,"1.35 fold enrichment (6-mer frequency, TF over GST control)"
same,binding signal,SPI1,"1.21 fold enrichment (6-mer frequency, TF over GST control)"
same,binding signal,SPIB,"1.21 fold enrichment (6-mer frequency, TF over GST control)"
same,binding signal,ELK3,"1.32 fold enrichment (6-mer frequency, TF over GST control)"
same,binding signal,FEV,"1.29 fold enrichment (6-mer frequency, TF over GST control)"
same,binding signal,ETV5,"1.19 fold enrichment (6-mer frequency, TF over GST control)"
same,binding signal,SPIC,"1.17 fold enrichment (6-mer frequency, TF over GST control)"
same,binding signal,ELF4,"1.23 fold enrichment (6-mer frequency, TF over GST control)"
same,binding signal,ELK4,"1.33 fold enrichment (6-mer frequency, TF over GST control)"
same,binding signal,ETV2,"1.35 fold enrichment (6-mer frequency, TF over GST control)"
same,binding signal,ELF3,"1.28 fold enrichment (6-mer frequency, TF over GST control)"
same,binding signal,ETV1,"1.23 fold enrichment (6-mer frequency, TF over GST control)"
